Reference: PubChem BioAssay AID1489 (National Center for Advancing Translational Sciences (NCATS), 2009)
Records with an inconclusive call do not appear. Active and inactive are the calls of the source. Calls come from the whole dose curve; as a rule, active = well fitted antagonist curve with a large enough effect in the main read-out, with a control signal flat; inconclusive = small, poorly fitted or top-dose-only effect; inactive = no such curve, though single readings can be large or run the other way.

The molecules below were run against Neuropeptide S receptor (Homo sapiens) (UniProt Q6W5P4) (assay: Confirmation Concentration-Response Assay for Antagonists of the Neuropeptide S Receptor: Calcium Signal Transduction). Conditions: CHO-NPSR cells, NPS-induced calcium flux, FDSS; series mostly up to 19.3 µM; activity change, negative = inhibition: at the top concentration.
Chain of Neuropeptide S receptor (Homo sapiens) (Q6W5P4 whole entry, looked up): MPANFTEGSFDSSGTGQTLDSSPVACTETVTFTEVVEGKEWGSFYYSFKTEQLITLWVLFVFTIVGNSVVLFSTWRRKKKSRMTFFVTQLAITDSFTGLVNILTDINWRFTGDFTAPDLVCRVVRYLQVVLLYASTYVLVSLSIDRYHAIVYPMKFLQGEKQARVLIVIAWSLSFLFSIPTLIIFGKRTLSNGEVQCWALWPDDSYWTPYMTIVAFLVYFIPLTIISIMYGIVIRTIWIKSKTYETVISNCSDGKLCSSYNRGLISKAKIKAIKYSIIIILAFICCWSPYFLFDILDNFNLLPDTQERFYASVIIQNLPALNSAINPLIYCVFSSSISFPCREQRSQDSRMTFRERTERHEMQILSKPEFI
In short: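 CHO cells stably expressing human NPSR, loaded with calcium dye; compounds added, then stimulated with NPS (60 nM in stimulation reagent). Fluorescence (Ex 480, Em 520–560 nm) recorded kinetically on FDSS; AC50 from Hill fit.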

Activity change, negative = inhibition, inactive:
CCc1ccc2oc(-c3cc(N)cc(C)c3O)nc2c1 12%
Cc1ccc(S(=O)(=O)Nc2ccccc2CNc2c(C)n(C)n(-c3ccccc3)c2=O)cc1 -20.6%
Cc1cc2nc3ccc(=[N+](C)C)cc-3sc2cc1N -7.55%
Nn1c(COc2ccccc2)nnc1SCc1cc(=O)[nH]c2ccccc12 7.99%
Cc1cccc(-c2nnc(SCc3cc(=O)[nH]c4ccccc34)n2C)c1 -8.64%
Cc1oc2c(c1C(=O)NCc1cccnc1)C(=O)c1ccccc1C2=O 16.4%
NC(=O)OCC(COC(N)=O)c1ccccc1 20.6%
Nc1ccc(-c2nc3c(Cl)cc(N)cc3[nH]2)cc1 -10.2%
CC(=O)n1nc2nc(C)cc(C)c2c1N 6.81%
Cc1nn(C)cc1/C=N/NC(=S)Nc1ccccc1 3.91%
O=C(N1CCOCC1)C1(c2ccc(Cl)cc2)CCCC1 17.2%
COc1ccccc1-c1nnc(SC2CCc3ccccc3NC2=O)s1 (stereo not drawn) -30%
CCOc1ccc(N2C(=O)CC(NCCc3ccncc3)C2=O)cc1 (stereo not drawn) 12.8%
COc1ccc(C(=O)N(Cc2ccco2)Cc2cccs2)c(O)c1 34.4%
CCOC(=O)c1cnc(-n2nc(C)cc2C)nc1Nc1ccc(C)cc1 -19.5%
C=CCOc1c(Cl)cc(CNc2ccc(N(C)C)cc2)cc1OC -13.4%
CC(C)Cc1nc(N2CCN(C(=O)c3ccccc3)CC2)c(C#N)c2c1CCC2 16%
Cn1nc(-c2ccc(Cl)cc2)nc2c(=O)n(C)c(=O)nc1-2 25.8%
Cc1cc(OCC(=O)c2ccc(Br)cc2)ccc1N1C(=O)CCC1=O -13.3%
Cc1ccc(Cn2cc(SCC(=O)Nc3nccs3)c3ccccc32)cc1 -9.34%
C/C(=N\NC(=S)NC1CCCCC1)c1c(F)cccc1F -22.3%
COc1ccc(/C=C2\CCCC3C2=NN(C(=O)c2ccco2)C3c2ccc(OC)c(OC)c2)cc1OC (stereo not drawn) 14.6%

Potency, active:
COc1cccc2sc(Nc3nc(-c4ccccn4)cs3)nc12 3.16 µM
